The results in this text go back to ChEMBL document CHEMBL2218924, “A broad activity screen in support of a chemogenomic map for kinase signalling research and drug discovery” (Biochem J, 2013).

Test [1] addresses Serine/threonine-protein kinase Nek6 (Homo sapiens) (UniProt Q9HC98). The note with it: at 1 µM.
The target is the same in test [2]. To be noted: at 10 µM.
In test [3] the target is Serine/threonine-protein kinase Nek7 (Homo sapiens) (UniProt Q8TDX7). The note with it: at 1 µM.
The target of test [4] is T1, Serine/threonine-protein kinase NLK (Homo sapiens) (UniProt Q9UBE8).
T1 sequence (whole entry): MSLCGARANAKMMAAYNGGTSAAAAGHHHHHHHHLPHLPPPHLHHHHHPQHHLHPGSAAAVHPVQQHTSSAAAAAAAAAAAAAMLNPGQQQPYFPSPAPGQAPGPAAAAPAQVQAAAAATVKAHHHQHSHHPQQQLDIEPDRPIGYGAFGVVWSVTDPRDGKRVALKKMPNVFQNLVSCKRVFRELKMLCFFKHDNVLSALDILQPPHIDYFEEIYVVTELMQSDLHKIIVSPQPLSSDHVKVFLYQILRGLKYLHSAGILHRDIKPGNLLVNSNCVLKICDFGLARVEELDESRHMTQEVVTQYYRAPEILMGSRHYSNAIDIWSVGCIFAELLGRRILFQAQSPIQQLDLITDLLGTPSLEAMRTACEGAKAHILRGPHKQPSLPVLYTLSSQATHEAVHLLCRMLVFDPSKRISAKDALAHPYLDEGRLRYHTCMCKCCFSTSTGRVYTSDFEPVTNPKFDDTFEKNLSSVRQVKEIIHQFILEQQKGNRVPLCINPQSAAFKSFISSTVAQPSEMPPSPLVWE
To be noted: at 1 µM.

The target of test [5] is T1, Serine/threonine-protein kinase NLK (Homo sapiens). To be noted: at 10 µM.
The target of test [6] is Serine/threonine-protein kinase PAK 4 (Homo sapiens) (UniProt O96013). To be noted: at 1 µM.
Chain of Serine/threonine-protein kinase PAK 4 (Homo sapiens) (O96013 whole entry, looked up): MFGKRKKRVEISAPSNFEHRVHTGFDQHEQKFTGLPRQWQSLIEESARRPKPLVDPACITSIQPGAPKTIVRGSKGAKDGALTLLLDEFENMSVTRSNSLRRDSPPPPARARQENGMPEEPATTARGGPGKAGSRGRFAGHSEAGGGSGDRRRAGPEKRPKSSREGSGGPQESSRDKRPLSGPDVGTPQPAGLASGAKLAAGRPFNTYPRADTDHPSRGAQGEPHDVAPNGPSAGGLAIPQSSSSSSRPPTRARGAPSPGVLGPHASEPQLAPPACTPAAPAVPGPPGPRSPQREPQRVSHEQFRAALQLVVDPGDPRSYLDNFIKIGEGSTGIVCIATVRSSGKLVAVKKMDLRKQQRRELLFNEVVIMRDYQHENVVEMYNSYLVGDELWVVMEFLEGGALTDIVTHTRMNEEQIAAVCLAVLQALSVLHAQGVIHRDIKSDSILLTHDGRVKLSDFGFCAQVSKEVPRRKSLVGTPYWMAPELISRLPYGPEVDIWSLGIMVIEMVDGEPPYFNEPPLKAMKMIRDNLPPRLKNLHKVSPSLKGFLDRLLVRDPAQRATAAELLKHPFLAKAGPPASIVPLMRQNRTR
For test [7] the target is unchanged. To be noted: at 10 µM.
Test [8] deals with Serine/threonine-protein kinase PAK 6 (Homo sapiens) (UniProt Q9NQU5). To be noted: at 1 µM.
Test [9] has the same target. To be noted: at 10 µM.
Test [10] deals with Activated CDC42 kinase 1 (Homo sapiens) (UniProt Q07912). The note with it: at 1 µM.
The target is the same in test [11]. To be noted: at 10 µM.
Test [12] addresses ALK tyrosine kinase receptor (Homo sapiens) (UniProt Q9UM73). To be noted: at 1 µM.
Test [13] concerns the target Ribosomal protein S6 kinase beta-1 (Homo sapiens) (UniProt P23443). The note with it: at 1 µM.
For test [14] the target is unchanged. The note with it: at 10 µM.
Test [15] addresses Serine/threonine-protein kinase PAK 5 (Homo sapiens) (UniProt Q9P286). To be noted: at 10 µM.
Test [16] concerns the target PAS domain-containing serine/threonine-protein kinase (Homo sapiens) (UniProt Q96RG2). To be noted: at 10 µM.
For test [17], the target named is Serine/threonine-protein kinase Nek7 (Homo sapiens) (UniProt Q8TDX7). The note with it: at 10 µM.
The target in test [18] is Serine/threonine-protein kinase PAK 5 (Homo sapiens) (UniProt Q9P286). To be noted: at 1 µM.
The target of test [19] is Serine/threonine-protein kinase PAK 2 (Homo sapiens) (UniProt Q13177). The note with it: at 1 µM.
Chain of Serine/threonine-protein kinase PAK 2 (Homo sapiens) (Q13177 whole entry): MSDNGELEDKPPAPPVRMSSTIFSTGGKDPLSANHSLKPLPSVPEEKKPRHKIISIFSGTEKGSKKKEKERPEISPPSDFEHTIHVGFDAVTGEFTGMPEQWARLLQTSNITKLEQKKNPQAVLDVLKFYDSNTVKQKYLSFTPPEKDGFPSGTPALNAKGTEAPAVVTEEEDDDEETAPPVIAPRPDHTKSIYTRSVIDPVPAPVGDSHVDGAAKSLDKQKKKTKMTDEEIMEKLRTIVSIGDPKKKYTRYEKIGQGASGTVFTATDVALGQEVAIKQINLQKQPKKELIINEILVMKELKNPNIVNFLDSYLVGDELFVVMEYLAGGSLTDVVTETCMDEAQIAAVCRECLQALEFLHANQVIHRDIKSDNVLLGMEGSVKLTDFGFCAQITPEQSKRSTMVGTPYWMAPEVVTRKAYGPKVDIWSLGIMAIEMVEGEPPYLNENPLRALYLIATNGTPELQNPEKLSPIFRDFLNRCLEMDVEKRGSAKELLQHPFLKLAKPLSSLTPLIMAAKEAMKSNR
For test [20] the target is unchanged. The note with it: at 10 µM.

Chain of Ribosomal protein S6 kinase beta-1 (Homo sapiens) (P23443 whole entry, looked up): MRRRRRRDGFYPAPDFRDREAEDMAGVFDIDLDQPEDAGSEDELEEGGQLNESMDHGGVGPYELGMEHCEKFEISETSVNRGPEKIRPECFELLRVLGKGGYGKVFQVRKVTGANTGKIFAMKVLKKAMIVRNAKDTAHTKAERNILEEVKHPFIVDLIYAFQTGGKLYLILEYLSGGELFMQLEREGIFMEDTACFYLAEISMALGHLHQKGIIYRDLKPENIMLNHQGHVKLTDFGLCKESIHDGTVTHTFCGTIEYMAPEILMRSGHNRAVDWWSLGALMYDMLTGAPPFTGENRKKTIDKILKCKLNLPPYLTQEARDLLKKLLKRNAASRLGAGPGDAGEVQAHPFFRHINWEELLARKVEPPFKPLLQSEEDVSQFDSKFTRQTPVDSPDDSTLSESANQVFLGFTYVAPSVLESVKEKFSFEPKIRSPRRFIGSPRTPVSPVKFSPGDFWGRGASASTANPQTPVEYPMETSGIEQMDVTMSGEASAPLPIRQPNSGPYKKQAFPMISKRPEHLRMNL
Chain of Serine/threonine-protein kinase Nek7 (Homo sapiens) (Q8TDX7 whole entry, looked up): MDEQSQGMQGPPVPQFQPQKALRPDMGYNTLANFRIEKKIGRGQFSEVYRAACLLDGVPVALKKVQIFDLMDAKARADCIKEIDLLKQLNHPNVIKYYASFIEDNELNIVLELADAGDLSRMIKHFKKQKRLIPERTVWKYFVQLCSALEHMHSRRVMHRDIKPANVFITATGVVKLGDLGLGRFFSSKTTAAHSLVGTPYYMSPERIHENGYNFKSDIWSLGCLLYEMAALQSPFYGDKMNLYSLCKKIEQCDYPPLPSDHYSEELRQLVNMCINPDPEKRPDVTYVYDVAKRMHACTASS
Chain of PAS domain-containing serine/threonine-protein kinase (Homo sapiens) (Q96RG2 whole entry, the tested form may be a part): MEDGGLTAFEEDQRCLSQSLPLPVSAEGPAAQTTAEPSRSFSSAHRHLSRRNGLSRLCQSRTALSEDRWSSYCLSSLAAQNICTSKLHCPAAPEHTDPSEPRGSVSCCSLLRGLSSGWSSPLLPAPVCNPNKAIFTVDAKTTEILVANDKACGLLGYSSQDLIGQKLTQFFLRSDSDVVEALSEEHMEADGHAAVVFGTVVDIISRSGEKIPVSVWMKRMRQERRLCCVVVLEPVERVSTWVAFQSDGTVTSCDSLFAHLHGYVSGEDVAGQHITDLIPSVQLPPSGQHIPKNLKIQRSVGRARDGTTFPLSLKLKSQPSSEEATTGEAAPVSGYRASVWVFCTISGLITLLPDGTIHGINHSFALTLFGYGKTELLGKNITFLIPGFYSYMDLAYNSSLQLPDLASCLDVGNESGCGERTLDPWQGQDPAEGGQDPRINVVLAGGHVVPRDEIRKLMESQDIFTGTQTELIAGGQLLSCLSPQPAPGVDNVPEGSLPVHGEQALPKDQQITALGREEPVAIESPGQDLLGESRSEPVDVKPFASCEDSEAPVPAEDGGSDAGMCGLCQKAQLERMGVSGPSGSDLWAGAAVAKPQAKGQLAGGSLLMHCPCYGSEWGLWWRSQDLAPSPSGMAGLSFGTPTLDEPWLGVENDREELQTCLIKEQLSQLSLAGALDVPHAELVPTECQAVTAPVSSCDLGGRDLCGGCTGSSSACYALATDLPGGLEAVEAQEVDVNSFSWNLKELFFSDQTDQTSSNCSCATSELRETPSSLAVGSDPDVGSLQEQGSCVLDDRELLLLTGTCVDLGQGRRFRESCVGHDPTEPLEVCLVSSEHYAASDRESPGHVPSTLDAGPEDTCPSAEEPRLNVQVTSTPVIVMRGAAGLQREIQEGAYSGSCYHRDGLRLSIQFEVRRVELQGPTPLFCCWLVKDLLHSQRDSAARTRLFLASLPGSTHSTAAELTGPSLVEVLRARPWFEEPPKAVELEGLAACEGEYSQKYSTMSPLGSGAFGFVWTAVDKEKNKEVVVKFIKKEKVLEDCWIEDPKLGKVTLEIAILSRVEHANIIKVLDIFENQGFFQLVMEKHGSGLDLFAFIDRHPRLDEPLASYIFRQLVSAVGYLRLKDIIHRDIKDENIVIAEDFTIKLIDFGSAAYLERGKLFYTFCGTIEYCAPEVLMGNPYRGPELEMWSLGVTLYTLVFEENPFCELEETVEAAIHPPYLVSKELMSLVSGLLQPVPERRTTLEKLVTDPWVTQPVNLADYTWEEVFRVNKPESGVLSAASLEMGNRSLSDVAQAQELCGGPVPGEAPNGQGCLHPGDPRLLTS
Chain of ALK tyrosine kinase receptor (Homo sapiens) (Q9UM73 19-1620 limits assumed): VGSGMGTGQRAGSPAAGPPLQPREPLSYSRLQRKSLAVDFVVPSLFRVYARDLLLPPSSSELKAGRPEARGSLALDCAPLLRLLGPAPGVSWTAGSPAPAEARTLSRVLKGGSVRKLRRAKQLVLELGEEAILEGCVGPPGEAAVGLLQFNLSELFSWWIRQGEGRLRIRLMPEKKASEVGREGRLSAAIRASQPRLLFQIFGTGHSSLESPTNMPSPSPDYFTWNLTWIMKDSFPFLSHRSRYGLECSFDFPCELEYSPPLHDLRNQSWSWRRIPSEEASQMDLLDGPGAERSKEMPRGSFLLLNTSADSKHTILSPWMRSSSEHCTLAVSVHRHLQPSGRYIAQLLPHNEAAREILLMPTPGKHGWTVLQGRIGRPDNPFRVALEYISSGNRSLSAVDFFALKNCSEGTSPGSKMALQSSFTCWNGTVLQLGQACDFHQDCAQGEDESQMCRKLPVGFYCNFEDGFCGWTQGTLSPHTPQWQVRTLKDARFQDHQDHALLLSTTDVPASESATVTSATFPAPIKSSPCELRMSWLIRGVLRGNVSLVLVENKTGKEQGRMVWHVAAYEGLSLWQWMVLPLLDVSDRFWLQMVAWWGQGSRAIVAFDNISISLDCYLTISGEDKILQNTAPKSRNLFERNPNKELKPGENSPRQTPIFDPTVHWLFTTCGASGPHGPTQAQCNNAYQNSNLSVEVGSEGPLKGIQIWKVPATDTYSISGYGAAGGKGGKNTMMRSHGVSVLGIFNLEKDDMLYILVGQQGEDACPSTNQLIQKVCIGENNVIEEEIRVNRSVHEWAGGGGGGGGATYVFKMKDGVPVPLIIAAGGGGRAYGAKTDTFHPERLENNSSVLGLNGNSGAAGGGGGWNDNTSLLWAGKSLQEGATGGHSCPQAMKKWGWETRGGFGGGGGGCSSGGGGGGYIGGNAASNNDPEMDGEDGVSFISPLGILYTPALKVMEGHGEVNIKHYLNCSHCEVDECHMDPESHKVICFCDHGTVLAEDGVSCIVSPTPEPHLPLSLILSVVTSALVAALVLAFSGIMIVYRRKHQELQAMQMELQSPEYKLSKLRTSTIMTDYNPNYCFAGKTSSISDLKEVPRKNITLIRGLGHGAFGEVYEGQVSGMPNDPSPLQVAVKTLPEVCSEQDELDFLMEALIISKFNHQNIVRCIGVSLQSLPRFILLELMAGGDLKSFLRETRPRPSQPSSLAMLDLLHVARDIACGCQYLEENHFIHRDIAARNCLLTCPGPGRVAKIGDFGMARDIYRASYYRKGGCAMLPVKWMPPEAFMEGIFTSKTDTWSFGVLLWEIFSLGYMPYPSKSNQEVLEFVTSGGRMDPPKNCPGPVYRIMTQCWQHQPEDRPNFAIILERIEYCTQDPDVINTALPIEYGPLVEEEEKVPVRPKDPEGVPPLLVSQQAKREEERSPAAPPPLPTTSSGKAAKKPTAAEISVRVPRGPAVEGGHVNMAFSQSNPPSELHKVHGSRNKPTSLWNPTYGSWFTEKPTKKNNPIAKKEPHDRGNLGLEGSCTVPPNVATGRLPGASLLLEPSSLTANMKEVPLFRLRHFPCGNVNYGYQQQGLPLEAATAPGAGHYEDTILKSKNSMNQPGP

With `CN(C)S(=O)(=O)c1ccc2c(c1)/C(=C/c1cc3c([nH]1)CCCC3)C(=O)N2`, the residual activity is 115% (inactive) in test [1]; 114% in test [2]; 111% (inactive) in test [3]; 91% in [4]; 93% in [5]; 74% in test [6]. Further, the residual activity came out at 69% in [7]; 76% in test [8]; 50% in [9]; 13% in test [10]; 8% in [11]; 44% in test [12].
Turning to `COc1ccc(COc2ccc(Cc3cnc(N)nc3N)cc2OC)cc1`, the residual activity in test [13] was determined as 80%; in [14] it was 51%; in test [15] it was 100%; in [10] it was 79%; in [11], 68%; in test [12], 74%.
As for `O=C(Nc1nc2ccccc2n1CCN1CCOCC1)c1cccc([N+](=O)[O-])c1`, the residual activity in [16] amounted to 84%; in [10], 81%; in test [11], 55%; in test [12], 70%.
On to `CCN1/C(=C/C(C)=O)Sc2ccc(OC)cc21`, for which the residual activity in test [4] worked out at 76%; in [5], 77%; in [15] it was 80%; in test [10], 81%; in [11], 64%.
For `O=C(Nc1ccc(Cl)cc1)c1ccccc1NCc1ccncc1`, the residual activity was 135% in [13]; 120% (inactive) in test [17]; 100% in test [6]; 99% in test [7]; 117% in test [18]; 128% in test [15]. For the same compound, the residual activity in test [11] stood at 76%.
For the compound `O=C(CCCc1ccc(-c2ccccc2F)cc1)Nc1ccc(O)cc1`, the residual activity in test [1] is 112% (inactive); in [2] it was 127%; in test [4], 106%; in test [5], 100%; in [19], 106%; in test [6] it was 103%. Besides, the residual activity in test [7] amounted to 91%; in [18], 104%; in test [15] it was 95%; in test [8], 96%; in test [9] it was 103%; in test [16], 108%. The residual activity in test [10] was found to be 89%; in test [11], 75%; in test [12], 88%.
As for `COc1ccc(-c2cnc3c(-c4ccsc4)cnn3c2)cc1`, the residual activity in [13] came out at 72%; in [14], 66%; in test [6], 99%; in [7] it was 94%; in test [18] it was 94%; in test [16], 94%. Moreover, the residual activity in test [10] was found to be 71%; in test [11] it was 68%.
As for `CC(C)[C@H](CO)Nc1nc(Nc2cc(N)cc(Cl)c2)c2ncn(C(C)C)c2n1`, the residual activity in test [13] came out at 86%; in test [14], 39%; in test [18], 57%; in test [15], 12%; in [8], 26%; in [9] it was 5%. Moreover, the residual activity is 29% in test [10] and 9% in [11].
In the case of `O=c1cc(N2CCOCC2)oc2c(-c3ccccc3)cccc12`, the residual activity in [14] was 63%; in test [5], 72%; in test [9], 77%; in test [16], 59%; in test [10], 76%; in test [11], 58%. Besides, the residual activity in [12] came to 73%.
With `NC(=O)c1cccc(-c2cc(Nc3ccc(OC(F)(F)F)cc3)ncn2)c1`, the residual activity in test [13] was 97%; in [14] it was 74%; in test [4], 94%; in test [5], 40%; in [18], 92%; in [15], 84%. In addition, the residual activity in test [11] worked out at 86%.
Regarding `COc1ccc(CNC(=O)Nc2ncc([N+](=O)[O-])s2)cc1`, the residual activity in test [1] is 114% (inactive); in test [2], 103%; in [16] it was 110%; in test [10] it was 77%; in test [11], 55%; in [12], 70%.
`CN([C@@H](Cc1ccc(OS(=O)(=O)c2cccc3cnccc23)cc1)C(=O)N1CCN(c2ccccc2)CC1)S(=O)(=O)c1cccc2cnccc12`: the residual activity in [4] was determined as 100%; in test [5] it was 99%; in [20], 98%; in test [18], 115%; in test [15], 72%; in test [8], 84%. Also, the residual activity in [9] turned out to be 50%; in test [16] it was 79%; in test [10], 100%; in test [12], 74%.
Take `Cc1cc(C)c(/C=C2\C(=O)Nc3ccccc32)[nH]1`: the residual activity in [3] is 101% (inactive); in test [7], 69%; in test [9] it was 62%; in test [10] it was 52%; in [11], 18%; in test [12], 37%.
With `CC(C)(C)c1nc2c3ccc(F)cc3c3c(=O)[nH]ccc3c2[nH]1`, the residual activity in [13] was 47%; in test [14], 44%; in test [4], 34%; in [5] it was 19%; in [9], 68%; in test [10], 10%. Further, the residual activity was 0% in test [11] and 30% in test [12].
Take `O=c1c(-c2ccc(F)cc2)c(-c2ccncc2)[nH]n1-c1ccc(Cl)cc1`: the residual activity is 129% in [13]; 101% (inactive) in test [1]; 42% in test [4]; 12% in [5]; 66% in [11].
Consider `Nc1nc(Nc2ccc(S(N)(=O)=O)cc2)nn1C(=O)c1c(F)cccc1F`, for which the residual activity in test [1] was 105% (inactive); in test [2] it was 115%; in test [3] it was 111% (inactive); in [17], 105% (inactive); in [4] it was 75%; in test [5] it was 34%. For the same compound, the residual activity came to 118% in test [19]; 17% in test [7]; 71% in test [18]; 24% in [15]; 79% in [8]; 34% in [9]. The values for the residual activity in [10], in test [11] and in test [12] were 50%, 9% and 77%, respectively.
As to `NC(=O)c1ccc(-c2nc(-c3ccc4c(c3)OCCO4)c(-c3ccccn3)[nH]2)cc1`, the residual activity was 74% in test [13]; 86% in test [14]; 99% in test [6]; 98% in [7]; 79% in test [10]; 68% in test [11]. The residual activity in test [12] worked out at 74%.
With `CCOc1nc(NC(=O)Cc2cc(OC)ccc2OC)cc(N)c1C#N`, the residual activity amounted to 140% in [13]; 100% in [14]; 100% in test [8]; 77% in test [9]; 73% in test [10]; 58% in test [11]. The residual activity in [12] amounted to 81%.
